# In PubChem BioAssay (NCI):
# This is part of a sample that, as a whole, favours compounds with a hit. Of some 83,000 tested, about 20% had one in any assay.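 In brief: 96-well plates, 48 h treatment, single concentration, percent growth endpoint.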 A number with no mark means an inactive call. Activity calls are given as the source filed them. The calls were made as follows: active = growth percent below 10; inactive = the rest.
# Legend:
# Experiment in all cases: NCI-60 one-dose screen, 48 h (100 = growth as untreated, 0 = no growth, -100 = all killed)
# SR leukemia = details: 10 µM unless noted
# OVCAR-5 ovarian = details: 10 µM unless noted
# OVCAR-4 ovarian = details: 10 µM unless noted
# SK-OV-3 ovarian = details: 10 µM unless noted
# IGROV1 ovarian = details: 10 µM unless noted
# HS 578T breast = details: 10 µM unless noted
# NCI/ADR-RES ovarian = details: 10 µM unless noted
# T-47D breast = details: 10 µM unless noted
# BT-549 breast = details: 10 µM unless noted
# MDA-MB-435 melanoma = details: 10 µM unless noted
# SW-620 colon = details: 10 µM unless noted
# MCF7 breast = details: 10 µM
# HCT-116 colon = details: 10 µM unless noted
# HCC-2998 colon = details: 10 µM unless noted
# KM12 colon = details: 10 µM unless noted
# OVCAR-8 ovarian = details: 10 µM unless noted
# OVCAR-3 ovarian = details: 10 µM unless noted
# RPMI-8226 leukemia = details: 10 µM unless noted
SMILES,growth (SR leukemia),growth (OVCAR-5 ovarian),growth (OVCAR-4 ovarian),growth (SK-OV-3 ovarian),growth (IGROV1 ovarian),growth (HS 578T breast),growth (NCI/ADR-RES ovarian),growth (T-47D breast),growth (BT-549 breast),growth (MDA-MB-435 melanoma),growth (SW-620 colon),growth (MCF7 breast),growth (HCT-116 colon),growth (HCC-2998 colon),growth (KM12 colon),growth (OVCAR-8 ovarian),growth (OVCAR-3 ovarian),growth (RPMI-8226 leukemia)
CNc1ccc(N)cc1,119%,106%,89.6%,114%,101%,109%,87.6%,119%,87.6%,96.2%,104%,96.3%,107%,100%,107%,–,–,–
CCC(CC)COC(=O)c1ccc(O)c(O)c1,18.6%,91.3%,77.2%,67%,37.5%,86.8%,57.8%,43.6%,50%,69.8%,–,97.5%,72.6%,84.4%,61.3%,59.9%,–,–
C=C(Cl)C(=NC(C)(C)C)Nc1ccccc1C,1.56% (active),114%,91.7%,–,119%,96.5%,107%,64%,102%,32.2%,72.5%,66.6%,66.5%,113%,80.9%,89.2%,65.9%,–
CCOc1ccc(-c2nc3ccc(-c4nc5ccc(N6CCN(C)CC6)cc5[nH]4)cc3[nH]2)cc1,–,-45.8% (active),-65.1% (active),-93.7% (active),-82.9% (active),-58.3% (active),61%,-69.4% (active),-96.6% (active),-96% (active),-85.5% (active),-90.3% (active),-77.6% (active),-95.3% (active),-100% (active),-38.2% (active),-100% (active),-4.63% (active)
O=C1NC(=O)/C(=C/C=C/c2ccccc2)S1,–,92.5%,70.1%,74.7%,-6.36% (active),93.3%,42.9%,60.7%,–,49.6%,61.4%,19.1%,31.7%,13.2%,38%,43.1%,58.3%,–
S=C(NCCNC(=S)[S][Sn]([c]1ccccc1)([c]1ccccc1)[c]1ccccc1)[S][Sn]([c]1ccccc1)([c]1ccccc1)[c]1ccccc1,0.639% (active),-93.6% (active),-100% (active),–,-84.8% (active),-14.5% (active),-64.5% (active),-75.7% (active),-78.8% (active),–,-97.5% (active),-99.8% (active),-82.8% (active),-82.4% (active),-99.4% (active),-99.2% (active),-98.5% (active),–
CN1c2ccccc2C(C)(C)C12C=Cc1cc(O)ccc1O2 (stereo unspecified),–,82.5%,72.9%,71.4%,-7.4% (active),-7.66% (active),26.4%,40.2%,33.2%,-66.4% (active),46.9%,5.47% (active),67.9%,83.2%,18.7%,–,–,–
Oc1ccc(/C=N/NC(=S)Nc2ccccc2)nc1,-22.7% (active),34.1%,–,18.9%,23.2%,88.5%,3.65% (active),12.6%,44.8%,–,39.4%,16.4%,21%,5.05% (active),11.3%,–,20%,–
